Screening data from PubChem BioAssay.
AMPAR-TARP mod = GluA2-stargazin AMPA receptor complex modulation | O88602+P19491 | HEK293 GluA2+stargazin, membrane potential dye (FDSS), glutamate EC50; hits were called plate by plate, in both directions | 3.5% of 40,000 active | calls only at 30 µM;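 active means any of four per-well response measures lying three or more SD from its plate-wide compound average, in either direction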
GIRK2 act = GIRK2 channel activators by thallium flux; P48051; HEK293 GIRK2/NPY4 cells, thallium flux fluorescence; activation (% efficacy), % for hits at 37.5 µM; 34,000 tested, under 10 active; AID 1259324;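 active means primary screen hit, no activity in plain HEK293 cells, and in GIRK2-only cells above 5% efficacy rising with concentration; inactive means the rest, including fluorescent compounds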;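 further: efficacy is normalized control-subtracted fluorescence 15 s after thallium addition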
Target sequence (P48051 whole entry, looked up): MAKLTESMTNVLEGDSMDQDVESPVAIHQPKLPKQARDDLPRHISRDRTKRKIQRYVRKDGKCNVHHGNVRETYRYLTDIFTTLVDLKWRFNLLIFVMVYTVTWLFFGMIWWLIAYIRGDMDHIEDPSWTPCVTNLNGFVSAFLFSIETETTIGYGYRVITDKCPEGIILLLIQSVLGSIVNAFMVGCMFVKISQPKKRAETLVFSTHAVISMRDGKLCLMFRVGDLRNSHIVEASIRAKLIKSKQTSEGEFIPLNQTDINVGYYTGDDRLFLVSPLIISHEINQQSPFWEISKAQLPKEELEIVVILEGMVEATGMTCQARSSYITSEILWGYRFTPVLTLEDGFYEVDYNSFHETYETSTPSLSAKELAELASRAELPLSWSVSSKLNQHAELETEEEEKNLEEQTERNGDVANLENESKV
Starred values were filed as active, the others as inactive; i = inactive; · = no result shown; + = active, no number. The sample as a whole holds a higher share of hits than the screen did.

SMILES | AMPAR-TARP mod | GIRK2 act
COc1ccc(OCCCC(=O)Nc2cccc(Br)c2)cc1 | i | i
CCOC(=O)N(C)Cc1nc2ccccc2n1Cc1c(F)cccc1Cl | + | ·
CCc1ccc(NC(=O)Cn2cc(OC)c(=O)cc2CSc2nc(C)cc(C)n2)cc1 | i | i
Cc1cc(NC(=O)COc2ccccc2)n(-c2nc3c(cnn3-c3cccc(Cl)c3)c(=O)[nH]2)n1 | · | i
CCn1nccc1C(=O)Nc1ccc(-c2nc3ccc(C)cc3s2)cc1 | i | i
COc1ccc(-c2noc(-c3c(C)cc(C)n(CC(=O)Nc4ccc(OC)c(Cl)c4)c3=O)n2)cc1 | + | i
COc1cc(C2NC(=O)NC(O)(C(F)(F)F)C2C(C)=O)ccc1OCc1ccccc1 (stereo not drawn) | + | ·
CC(c1ccccc1)n1c(C2CC(=O)N(C(C)(C)C)C2)nc2ccccc21 (stereo not drawn) | + | ·
Cc1cc(Nc2ccc(Cl)cc2)nc(-n2cc([N+](=O)[O-])cn2)n1 | + | i
O=C(Nc1ccc2ncsc2c1)c1ccc(S(=O)(=O)N2CCOCC2)cc1 | i | i
O=S(=O)(NCCOc1ccc(-c2ccc(F)cc2)nn1)c1ccc(Cl)cc1 | i | i
O=[N+]([O-])c1cccc(S(=O)(=O)NCC2COC3(CCCCC3)O2)c1 (stereo not drawn) | + | i
COC(=O)C1=C(CS(=O)(=O)c2ccccc2)NC(=O)NC1c1ccc(OC)c(OC)c1 (stereo not drawn) | + | ·
O=C(c1cc2ccccc2o1)N1CCC(CNS(=O)(=O)c2ccc3c(c2)OCCO3)CC1 | i | i
CON(C)C(=O)C1CN(C(=O)c2cc(C)on2)C1 | i | i
O=C(CCN1C(=O)c2ccccc2S1(=O)=O)Nc1ccccc1C(F)(F)F | i | i
O=C(CN1CCC(c2nnc(C3CC3)o2)CC1)NCCc1ccccc1 | + | i
Cc1ccccc1NC(=O)Cn1c(Cc2ccccc2)nc2ccccc21 | + | i
CCOc1ccc(-c2ccc(OCCNS(=O)(=O)c3ccc4nc(C)sc4c3)nn2)cc1 | i | i
Cc1cc(N(C)C)nc(NCCNC(=O)c2cnccn2)n1 | + | i
O=C(Cn1c2c(c3ccccc31)CCC2)NCC1CCS(=O)(=O)C1 (stereo not drawn) | + | i
CCNc1cc(C)nc(NCCNC(C)=O)n1 | · | i
Cc1ccc(N2CC(c3nc(-c4ccc(C(C)C)cc4)no3)CC2=O)cc1 (stereo not drawn) | i | i
NC(=O)Cc1csc(NC(=O)COc2ccc3c(c2)C(=O)CC3)n1 | + | i
O=C(Nc1nc2ccccc2s1)c1csc(Nc2ccccc2)n1 | · | i
SMILES | AMPAR-TARP mod | GIRK2 act
COC(=O)c1sc(NC(=O)c2ccc(OC)cc2)c(C(=O)OC)c1C | i | i
COc1ccc(-c2ccc(=O)n(CCNS(=O)(=O)c3c(C)cc(C)cc3C)n2)cc1 | i | ·
COCCn1c(=O)c2c(nc3n2CCCN3c2cccc(C)c2)n(C)c1=O | i | ·
O=C(COc1ccc2c(c1)OCO2)NCCOc1cccc(C(F)(F)F)c1 | i | i
Cc1cc(=O)[nH]c2cc(NC(=O)CSc3nnnn3C)ccc12 | · | i
CCCn1c(C2CC(=O)N(CC(C)C)C2)nc2ccccc21 (stereo not drawn) | i | ·
COc1ccc(-n2nnc3c(N4CCN(C(=O)c5ccccc5Cl)CC4)ncnc32)cc1 | i | ·
COc1ccc(CCNC(=O)C(=O)NC2CC2)cc1OC | i | ·
CCOC(=O)c1ccc(NC(=O)c2ccn(C)n2)cc1 | i | i
COc1ccc(S(=O)(=O)CC(=O)Nc2ccccc2Oc2ccccc2)cc1 | + | i
COc1ccc(-c2ccc(=O)n(CCNC(=O)c3ccc(S(=O)(=O)N(C)C)cc3)n2)cc1 | i | ·
O=C(C1CCCCC1)N(CCN1CCOCC1)c1nc2c(F)cc(F)cc2s1 | i | i
CCOC(=O)N1CCC(NC(=O)C(=O)Nc2ccc(OC)c(Cl)c2)CC1 | · | i
O=C(COc1ccc(C(=O)c2ccccc2)cc1)NCCn1nc(-c2ccc(Cl)cc2)ccc1=O | + | i
CCCS(=O)(=O)N1CCC(CN2CCN(C)CC2C)CC1 (stereo not drawn) | i | i
Cc1c(Cl)cccc1S(=O)(=O)NCC(O)(c1ccccc1)C(F)(F)F (stereo not drawn) | + | i
O=C(CCCS(=O)(=O)c1ccc(Cl)cc1)Nc1nccs1 | i | ·
COc1ccc(CCC(=O)N2CCC(c3ccsc3)CC2)cc1 | + | i
O=C(NCc1n[nH]c(=O)c2ccccc12)c1cc(=O)c2ccccc2o1 | + | i
COCCNC(=O)Nc1nc2c(SC)cccc2s1 | i | i
O=C(Cn1cnc2c(sc3cccc(F)c32)c1=O)N1CCN(c2ccccc2F)CC1 | · | i
O=[N+]([O-])c1ccccc1S(=O)(=O)NCC1COC2(CCCCC2)O1 (stereo not drawn) | i | i
O=C(Nc1ccc(F)c(F)c1)c1ccc(=O)n(Cc2cccc(Cl)c2)c1 | + | i
COc1cc(COCC2CCN(C(=O)c3c(F)cccc3Cl)CC2)cc(OC)c1 | i | i
COc1ccc(-c2ccc(=O)n(CCCC(=O)NC3CCCC3)n2)cc1 | i | ·
SMILES | AMPAR-TARP mod | GIRK2 act
COc1ccccc1NC(=O)N1CCN(c2ccc3nnc(-c4ccco4)n3n2)CC1 | i | i
Cc1ccc(Cl)cc1N1CCN(C(=O)c2cc3cc(Br)ccc3oc2=O)CC1 | i | i
O=S(=O)(Cc1ccc(F)cc1)N1CCCN(CCn2cccn2)CC1 | i | i
COc1cccc(-c2noc(CSc3nc4cc5c(cc4c(=O)n3Cc3ccco3)OCO5)n2)c1 | i | i
Cc1cc(C)c(S(=O)(=O)N2CCN(c3c(C)cccc3C)CC2)c(C)c1 | i | ·
O=C(Cc1ccc(NC(=O)C23CC4CC(CC(C4)C2)C3)cc1)NC1CC1 | i | i
COc1ccc(CC(=O)Nc2nn(C)c3c2C(c2ccccc2)CC(=O)N3)cc1OC (stereo not drawn) | i | i
Cn1c(=O)[nH]c(=O)c2c1nc(N1CCN(CC(N)=O)CC1)n2CCCc1ccccc1 | + | ·
O=C(Nc1nc(-c2ccncc2)cs1)C1CCCN(S(=O)(=O)c2cccs2)C1 (stereo not drawn) | i | ·
COc1ccc(S(=O)(=O)NCC(O)c2ccc(C(F)(F)F)cc2)c(C)c1 (stereo not drawn) | + | i
CCCOc1ccc(S(=O)(=O)NCC2CCN(C3CCCC3)CC2)cc1 | + | i
COc1ccc(NS(=O)(=O)c2ccc3c(c2)CCCC3)cc1N1CCCCC1=O | i | i
CC(C)(C)c1cc(NC(=O)C2COCC(=O)N2Cc2ccccc2)on1 (stereo not drawn) | + | i
COc1ccccc1C1C=C(c2ccc(Cl)cc2)Nc2nc(NS(C)(=O)=O)nn21 (stereo not drawn) | i | ·
COc1ccc2nc(N(CCN3CCOCC3)C(=O)c3ccc4c(c3)OCCO4)sc2c1 | + | ·
COC(=O)Cc1c(C)c2ccc(OCC(=O)c3ccc(-c4ccccc4)cc3)cc2oc1=O | i | ·
COc1ccc(-n2nnc3c(N4CCN(C(=O)c5ccccc5C(F)(F)F)CC4)ncnc32)cc1 | i | ·
COc1ccccc1N1CC(C)Cn2c1nc1c2c(=O)n(Cc2ccc(C)cc2)c(=O)n1C (stereo not drawn) | + | ·
COc1cc(OC)cc(C(=O)NCC(=O)N2CCOC(c3ccccc3)C2)c1 (stereo not drawn) | · | i
O=C(c1ccc2c(c1)OCCO2)N(CCCn1ccnc1)c1nc2c(F)cccc2s1 | i | i
